Rows were chosen to be rich in hits. Some 2.5% of all compounds tested hit in one or more screens of this group.
AF4-AF9 inh = blocks AF4 peptide binding to human AF9; P42568; AlphaScreen, biotin-AF4 peptide binding to FLAG-AF9; 350,000 compounds, 0.47% hits; AID 651704; inhibition, % at 10 µM;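 active = every replicate reaching a set inhibition limit, whatever the replicate mean, cut at about 25% in these data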;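 also: 0% = plate neutral control median and 100% = total signal loss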
RAD52 inh = blocks human RAD52 DNA annealing | recombinant RAD52 DNA annealing, FRET fluorescence | 360,000 compounds, 0.46% hits | P43351 | inhibition, % at 18.7 µM | AID 651710;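 active = every replicate showing at least 50% inhibition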
NSD2 inh = NSD2 (human) methyltransferase inhibition; O96028; NSD2 peptide methylation, AlphaScreen, 120 min; inhibition, % at 12.5 µM; 310,000 compounds, 0.54% hits; AID 743445; in the data active = inhibition above about 50%
CASP6 VEID inh = blocks human caspase-6 cleavage activity | inhibition, % at 12.5 µM | 350,000 compounds, 0.53% hits | P55212 | purified caspase-6, Z-VEID-R110 cleavage fluorescence | AID 686996;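 active = mean inhibition across replicates at least about 35%, with every replicate also reaching that limit, limit read from the data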;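 also: 0% = median of neutral control wells and 100% = no fluorescence left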
Ecoli rRNA inh = inhibitors of bacterial rRNA selective over humanized ribosomes; GFP signal change (wild-type ribosome), % (concentration not given with the values); 350,000 compounds, 1.6% hits; E. coli WT GFP vs humanized-ribosome RFP mutants, fluorescence, 24 h; hits give low values; DMSO median 0, no signal -100; AID 720706;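 active = significant combined selectivity score with lowered wild-type GFP, culture density cut under 30%, mutant RFP and density less affected; inactive = any of these conditions unmet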
Starred values were filed as active, the others as inactive; i = inactive; . = no result shown.

SMILES | AF4-AF9 inh | RAD52 inh | NSD2 inh | CASP6 VEID inh | Ecoli rRNA inh
Cc1noc(C)c1NC(=O)Nc1ccc2c(c1)CC(=O)N([C@H](C)CO)C[C@@H](C)[C@@H](CN(C)S(=O)(=O)c1ccccc1)O2 | -18 | 13 | . | 0 | -1
COc1ccc(-c2nc(C#N)c(N3CCCCCC3)o2)cc1OC | 27* | 8 | 6 | 7 | -23*
CN(C)Cc1c(O)ccc2c3c(c(=O)oc12)CCCCC3 | . | . | 1 | . | .
C[C@@H]1CN([C@H](C)CO)C(=O)c2cc(NC(=O)CCN3CCOCC3)ccc2O[C@H]1CN(C)Cc1ccc(Cl)c(Cl)c1 | 0 | -4 | . | 3 | -3
CCCCCCNc1c([N+](=O)[O-])c(=O)sc2ccccc12 | -3 | -3 | 0 | 0 | -24*
Cc1ccccc1-c1ccc([C@@H]2[C@@H](CO)N3CCCCN(S(=O)(=O)Cc4ccccc4)C[C@H]23)cc1 | 6 | 63* | . | -4 | -57
COCC(=O)Nc1ccc2c(c1)C(=O)N(C)C[C@@H](OC)[C@H](C)CN(C(=O)CN1CCOCC1)[C@H](C)CO2 | . | . | . | . | 4
O=C(C[C@H]1CC[C@@H]2[C@H](COC[C@@H](O)CN2C(=O)c2cccnc2)O1)Nc1ccc(-c2ccccc2)cc1 | . | . | . | . | -2
COc1ccccc1NC(=O)COc1cccc(-n2cnnn2)c1 | . | . | -5 | . | .
Cc1cc(N2C(=O)C(O)=C(C(=O)c3cccs3)C2c2ccc(F)cc2)no1 (centres undefined) | -2 | -12 | -2 | 3 | -26*
O=C(NC1CCCC1)N1CCCCN2[C@@H](CO)[C@@H](c3ccc(/C=C/c4ccccc4)cc3)[C@@H]2C1 | 28* | 10 | . | 2 | -58
C=CCN1CCN(Cc2cnc(Cl)s2)CC1 | . | . | -2 | . | .
COc1cccc(-c2ccc(C3[C@@H]4CN(Cc5cccc(F)c5)C[C@H]3N4)cc2)c1 (some centres undefined) | 14 | 53* | . | 1 | -59
COc1ccccc1NC(=O)Nc1nc(C(N)Cc2ccccc2)cs1 (centres undefined) | 6 | -61 | -3 | 0 | -41
COc1ccc(CN(C)C[C@H]2OCCCC[C@H](C)Oc3ccc(NS(=O)(=O)c4ccc(F)cc4)cc3C(=O)N([C@H](C)CO)C[C@H]2C)cc1 | 10 | 55* | . | 6 | 6
O=C1C(c2ccccc2)c2ccccc2N1Cc1ccccc1 (centres undefined) | -2 | -9 | -1 | 5 | -20*
CCOC(=O)c1c(-c2ccc(OC)c(OC)c2)csc1NC(=O)C1CCCO1 (centres undefined) | -2 | -14 | . | 3 | -37*
O=C(COC(=O)c1nc(Cl)ccc1Cl)Nc1ccccc1OC(F)F | 0 | -36 | -3 | -2 | -19*
COc1ccc(OC)c(NC(=O)Nc2c(O)ccc3ccccc23)c1 | 5 | -3 | 5 | 2 | -27*
COc1ccc(NC(=O)CSc2ccccn2)c([N+](=O)[O-])c1 | 11 | -17 | 14 | 5 | -26*
CCCC[n+]1ccn(-c2nc3ccccc3nc2[N-]S(=O)(=O)c2ccccc2)c1 | -3 | 3 | -3 | 2 | 14
Cn1c(=O)c2c(nc(N3CCCC3)n2CC(O)CO)n(C)c1=O (centres undefined) | . | . | 0 | . | .
CCC(CO)Oc1cc(NCc2cccc(C)c2)c2ncn(C(C)C)c2c1 (centres undefined) | -2 | 25 | . | 21 | 8
COc1ccc(NC(=O)c2sccc2-n2cccc2)cc1 | 4 | -27 | . | -3 | -31*
O=C(O)CCCn1c(O)c(C=C2N=c3ccccc3=N2)sc1=S | -6 | -44 | . | 41* | 5
SMILES | AF4-AF9 inh | RAD52 inh | NSD2 inh | CASP6 VEID inh | Ecoli rRNA inh
Cc1ccc(NC(=O)CCC(=O)N/N=C/c2ccccc2O)cc1 | -2 | 2 | -1 | -4 | 9
C[C@@H]1CN([C@@H](C)CO)C(=O)c2cc(C#Cc3cccnc3)cnc2O[C@@H]1CN(C)C(=O)CN(C)C | -5 | 20 | . | -6 | 2
CN(C)CCNc1ccc2ncn3c4ccc(O)cc4c(=O)c1c23 | 34* | i | 21 | 25 | .
CC(C)(C)S(=O)N1Cc2cc(C(=O)NCCCN3CCOCC3)nc(-c3cccc(C#CCC4CCCC4)c3)c2[C@@H]1CCO (some centres undefined) | 11 | -38 | . | -7 | -16
CCC(=O)N1[C@H](CO)[C@H](c2ccc(-c3ccccc3OC)cc2)[C@H]1CNC(C)=O | 0 | -8 | . | 1 | 0
CCC(=O)Nc1ccc2c(c1)C(=O)N(C)[C@@H]1CC[C@@H](CC(=O)N[C@@H](C)c3ccccc3)O[C@H]1CO2 | -1 | 2 | . | 2 | -1
Cn1cc(/C=C/C(=O)N2CCCC(C(=O)c3cccc(C(F)(F)F)c3)C2)cn1 (centres undefined) | -2 | -22 | -1 | 0 | -29*
COc1ccc2nc(C)cc(SCC(=O)N/N=C/c3cccc4ccccc34)c2c1 | . | . | 3 | . | .
COc1ccccc1NS(=O)(=O)c1ccc(C)c(C(=O)Nc2ccc(S(=O)(=O)Nc3onc(C)c3C)cc2)c1 | -3 | -8 | 2 | 12 | 4
Cc1nn(Cc2ccccc2)c(C)c1NC(=O)CCC(=O)O | . | . | 0 | . | .
CCOc1cc(-c2nc3ccccc3s2)ccc1O | 0 | -16 | -10 | 2 | -35*
CCOC(=O)CCCc1ccc(/C(C)=N/NC(N)=S)cc1 | 7 | -14 | -2 | 3 | -44*
Cc1cc(NC(=O)CSc2nc(Cc3ccccc3)c(C)[nH]2)no1 | -7 | -15 | -2 | 2 | 1
C[C@H](CO)N1C[C@H](C)[C@H](CN(C)Cc2ccc3c(c2)OCO3)OCCCC[C@H](C)Oc2ccc(NC(=O)C3CCCCC3)cc2C1=O | 2 | 24 | . | -5 | -4
CN(CC(=O)Nc1ccc(Cl)cc1)CC(=O)Nc1cc(Cl)ccc1C#N | 6 | -24 | . | 1 | -38*
C[C@@H]1CN([C@@H](C)CO)C(=O)c2cccc(NC(=O)Nc3ccc(F)cc3)c2O[C@H]1CN(C)S(=O)(=O)c1cn(C)cn1 | . | . | . | . | 1
COC(=O)c1ccc(N)cc1O | . | . | -21 | . | .
C[C@@H]1CN([C@@H](C)CO)C(=O)Cc2cc(NC(=O)Nc3cccc4ccccc34)ccc2O[C@H]1CN(C)Cc1ccc2c(c1)OCO2 | 5 | 54* | . | 2 | 5
O=C(c1ccccc1)C1C(c2ccccc2)C1[N+](=O)[O-] (centres undefined) | -6 | -13 | -2 | 3 | -7
C[C@@H]1CCCCO[C@H](CN(C)C(=O)Nc2ccc(C(F)(F)F)cc2)[C@H](C)CN([C@@H](C)CO)C(=O)c2cc(N(C)C)ccc2O1 | 5 | 78* | . | -1 | -1
O=C(NCc1nc(-c2ccc(C(F)(F)F)cc2)no1)Nc1cc(Cl)cc(Cl)c1 | 3 | -3 | -2 | -5 | -47*
Cc1ccc2c(c1)c1c(n2CC(O)CN2CCC(C)CC2)CCCC1 (centres undefined) | 4 | -20 | 9 | 46* | 1

Bioassay records deposited in PubChem by Broad Institute.
